“And” between values parts separate entries of the source, which are not always exact repeats. Equal values may be shown once. Results filed as inconclusive are left out. The source made the active and inactive calls. Unless noted, calls follow the shape of the dose curve; as a rule, active = well fitted curve in the direction sought with a large enough effect; inconclusive = small, poorly fitted or top-dose-only effect, or another doubt; inactive = no such curve, though single readings can be large; an effect the other way counts as inactive or inconclusive.

Test [1] can be described thus: Cell Viability - SK-N-SH (AID 435; calls by dose curve;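 also: potency is read from the fitted curve at half-maximal effect; compound exposure lasted 40 h at 37 °C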). The conditions noted are these: SK-N-SH neuroblastoma cell viability qHTS. The procedure, abridged:
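SK-N-SH human neuroblastoma cells (1500/well) were exposed to compounds in complete medium for 40 h at 37 °C, and intracellular ATP was then measured by CellTiter-Glo luminescence. AC50 was taken from Hill fits, normalized to DMSO and 100 uM tamoxifen.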

Test [2] deals with Mitogen-activated protein kinase 10 (Mus musculus) (UniProt Q61831). Nature of the test: JNK3 AlphaScreen Assay (AID 530; active = well fitted curve in either direction with a large enough effect, not every such curve was filed as active;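 also: kinase came from lysate of stimulated human HepG2 cells; signal reports phosphorylation of biotinylated GST-cJun 1-79 at Ser73 with 10 µM ATP; % is scaled to controls: 0 for no effect and ±100 for the full control effect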). The conditions noted are these: JNK3 lysate, c-Jun phosphorylation; series mostly up to 11.4 µM. The procedure, abridged:
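Phosphorylation of biotinylated GST-cJun(1-79) at Ser73 is measured by AlphaScreen proximity luminescence. Enzyme is JNK3 in HepG2 lysates activated with interleukin-1beta and tumor necrosis factor alpha; ATP is 10 uM final.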

Test [3] in a line: Cell Viability - LYMP2-001 (AID 921).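 Also: 0% = DMSO only and full inhibition = tetraoctylammonium bromide control wells; nearly all actives have a fitted effect of over 70% in size.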 The conditions noted are these: LYMP2-001 lymphoblastoid cell viability; series mostly up to 92.2 µM. In short, it runs like this: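 Human lymphoblastoid cells (Coriell), 2500 per well, were preincubated 5 hr at 37 C, then exposed to compounds in complete medium for 24 hr at 37 C. Cellular ATP was read by CellTiter-Glo luminescence; AC50 from Hill fits of concentration-response data.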

A short description of test [4]: MultiTox-Fluor Cytotoxicity Assay - LYMP1-001 - Live Cells (AID 947).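 Also: 0% = DMSO only and full inhibition = tetraoctylammonium bromide control.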 The conditions noted are these: LYMP1-001 lymphoblastoid cells, live-cell protease fluorescence viability; series mostly up to 92.2 µM.
Test [5] can be described thus: Cell Viability - LYMP1-003 - Assay at 40 hr (AID 964). Also: % is scaled to controls: 0 for no effect and ±100 for the full control effect; nearly all actives have a fitted effect of over 60% in size. The conditions noted are these: LYMP1-003 lymphoblastoid viability; series mostly up to 92.2 µM. In short, it runs like this: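 Luminescent ATP signal (CellTiter-Glo) served as the viability read-out after 40 hr compound treatment of human lymphoblastoid LYMP1-003 cells at 37 C. Decreases in ATP were fitted with the Hill equation to give AC50.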

Test [6] is described as follows: Cell Viability - LYMP2-019 (AID 973).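 Also: 0% = DMSO alone and full effect = 92 µM tetraoctylammonium bromide; nearly all actives have a fitted effect of over 55% in size.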 The following applies: LYMP2-019 lymphoblastoid cell line viability; series mostly up to 92.2 µM. In short, it runs like this:
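Cytotoxicity is scored as a concentration-dependent drop in cellular ATP after cells (2500/well) receive compound for 24 hr at 37 C. Tetraoctylammonium bromide serves as positive control.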

Test [7] in a line: Cell Viability - LYMP2-023 (AID 975).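 Also: cellular ATP measured by luciferase luminescence as viability proxy; plate controls were DMSO only for no effect and 92 µM tetraoctylammonium bromide control for full effect; nearly all actives have a fitted effect of over 55% in size.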 The following applies: LYMP2-023 lymphoblastoid cell viability; series mostly up to 92.2 µM. In short, it runs like this: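 Steps: seed 2500 human lymphoblastoid cells per well, incubate 5 hr at 37 C, add compound for 24 hr at 37 C, add CellTiter-Glo, hold 30 min at room temperature, read luminescence. AC50 derived by Hill modelling.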
The target of test [8] is Glucocorticoid receptor (Homo sapiens) (UniProt P04150). Description: qHTS assay for small molecule antagonists of glucocorticoid receptor signaling (AID 588533; active = well fitted inhibition curve with a large enough effect in the signal ratio, with a control signal flat, not every such curve was filed as active; the % refers to the signal ratio;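 also: cells stimulated with 2 nM dexamethasone as agonist; % is scaled to controls: 0 for no effect and ±100 for the full control effect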). The following applies: HeLa MMTV-bla, GRE beta-lactamase ratio, antagonist mode, 18 h; series mostly up to 76.8 µM. The procedure, abridged:
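Antagonist-mode qHTS: compound titrations added to GRE-bla HeLa cells, then dexamethasone 2 nM final; 18 h, 37 C. CCF4 FRET fluorescence normalized to dexamethasone and DMSO; IC50 from Hill fit.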

Test [9] in a line: qHTS assay for small molecule antagonists of peroxisome proliferator-activated receptor delta signaling (AID 588535).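 Also: cells co-treated with a PPAR-delta agonist as stimulator during compound exposure.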 The following applies: HEK293T PPARd-UAS-bla, beta-lactamase FRET ratio, 18 h; 460 nm channel. In short, it runs like this:
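Inhibition of PPAR-delta response element-driven beta-lactamase expression is measured in HEK293T cells exposed to a compound titration series for 18 hrs at 37 C. Half-maximal inhibition comes from Hill equation fitting.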

Test [10] has as its target Thyroid hormone receptor beta (Homo sapiens) (UniProt P10828). Description: qHTS assay for small molecule antagonists of thyroid hormone receptor beta signaling (AID 588547; active = well fitted inhibition curve with a large enough effect in the signal ratio, with a control signal flat, not every such curve was filed as active; the % refers to the signal ratio;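 also: cells stimulated with 0.4 nM T3 agonist during compound exposure; % is scaled to controls: 0 for no effect and ±100 for the full control effect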). The following applies: TR-UAS-bla HEK293, beta-lactamase ratio, antagonist mode, 18 h. In short, it runs like this: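 TR-UAS-bla GripTite HEK293 cells in 2% charcoal/dextran FBS medium were preincubated 4 h at 37 C, given compound (0.59 nM to 92 uM) plus 0.4 nM T3 (final) for 18 h, then CCF4 for 2 h at RT; Hill fit gave IC50.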

For test [11], the target named is Voltage-gated inwardly rectifying potassium channel KCNH2 (Homo sapiens) (UniProt Q12809). Nature of the test: qHTS Assay for Small Molecule Inhibitors of the Human hERG Channel Activity (AID 588834).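 Also: top concentration of the series differs between compounds; % is scaled to controls: 0 for no effect and ±100 for the full control effect; lower thallium flux fluorescence means stronger hERG block; nearly all actives have a fitted effect of over 50% in size.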 The following applies: U2OS BacMam hERG, FluxOR thallium flux fluorescence; series mostly up to 92.2 µM. In short, it runs like this:
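In hERG-transduced U2OS cells, dye-loaded for 1 hr at room temperature in dark, test compounds incubated 10 min at 37 °C before thallium stimulation. AC50 values derived by Hill modelling of concentration-response.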

Test [12] in a line: MultiTox-Fluor Cytotoxicity Assay - LYMP1-002 - Live Cells (AID 955).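 Also: cells exposed to compound for 16 hours; % is scaled to controls: 0 for no effect and ±100 for the full control effect.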 The conditions noted are these: LYMP1-002 lymphoblastoid live-cell protease fluorescence viability; series mostly up to 46.1 µM. The procedure, abridged: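 Cells were seeded at 2500 per well and incubated 5 hr. Compounds were then added for 16 hr at 37 C, followed by MultiTox-Fluor reagent for 60 min at room temperature and fluorescence reading of viable-cell protease signal.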

The nature of test [13]: Cell Viability - LYMP2-025 (AID 976).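 Also: plate controls were DMSO only for no effect and tetraoctylammonium bromide control for full effect.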 The conditions noted are these: LYMP2-025 lymphoblastoid cell viability; series mostly up to 92.2 µM. In short, it runs like this: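 Acute cytotoxicity is scored as a concentration-dependent fall in intracellular ATP, measured by luciferase luminescence, in human lymphoblastoid LYMP2-025 cells exposed to compound for 24 hours at 37 C. AC50 values come from standard Hill fits.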

Test [14] is described as follows: Cell Viability - LYMP2-007 (AID 979).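 Also: cells exposed to compound for 24 h before reading; 0% = DMSO only and the negative end = 92 µM tetraoctylammonium bromide; nearly all actives have a fitted effect of over 60% in size.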 The following applies: LYMP2-007 lymphoblastoid cell viability; series mostly up to 92.2 µM. In short, it runs like this:
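Cells are seeded at 2500 per well and rested 5 hr. Compounds are then added over a concentration series for 24 hr at 37 C. CellTiter-Glo is added for 30 min at room temperature before luminescence reading.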

Test [15] is described as follows: Cell Viability - LYMP2-018 (AID 985).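 Also: compound exposure lasted 24 hr at 37 °C; plate controls were DMSO only for no effect and tetraoctylammonium bromide at 92 µM for full effect; nearly all actives have a fitted effect of over 50% in size.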 The following applies: LYMP2-018 lymphoblastoid cells, viability (qHTS); series mostly up to 92.2 µM. In short, it runs like this: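 Seed 2500 lymphoblastoid cells per well, incubate 5 hr at 37 C, add compound and incubate 24 hr at 37 C, add CellTiter-Glo, wait 30 min at room temperature, then read luminescence.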
A short description of test [16]: Cell Viability - LYMP2-022 (AID 987).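 Also: 0% = DMSO alone and full effect = tetraoctylammonium bromide at 92 µM; nearly all actives have a fitted effect of over 55% in size.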 The conditions noted are these: LYMP2-022 lymphoblastoid cell viability; series mostly up to 92.2 µM. In short, it runs like this: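 Cells were seeded at 2500 per well, rested 5 hr at 37 C, and treated with titrated compounds for 24 hr at 37 C. Cellular ATP was then quantified by luciferase luminescence, and AC50 values were derived from Hill-modelled concentration-response curves.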

Test [17] has as its target Bile acid receptor (Homo sapiens) (UniProt Q96RI1). Nature of the test: qHTS assay for small molecule antagonists of farnesoid X receptor signaling (AID 588526; calls by dose curve; also: potency is read from the fitted curve at half-maximal effect). The following applies: HEK293T FXR-UAS-bla, beta-lactamase ratio, antagonist mode; series mostly up to 76.7 µM. The procedure, abridged:
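Concentration-response titrations were fitted to the Hill equation for half-maximal inhibition and maximal response, with data normalised to 50 uM chenodeoxycholic acid and DMSO control wells. Cells: FXR-UAS-bla HEK293T, dialyzed FBS.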

Test [18] addresses Glucocorticoid receptor (Homo sapiens) (UniProt P04150). Nature of the test: qHTS assay for small molecule agonists of glucocorticoid receptor signaling (AID 588532; active = well fitted curve in the direction sought with a large enough effect in the signal ratio, with a control signal flat; the % refers to the signal ratio;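 also: 100% = dexamethasone at 0.1 µM and 0% = DMSO only wells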). The conditions noted are these: HeLa MMTV-bla, beta-lactamase ratio, agonist, 18 h; stronger effect = higher value; percent of dexamethasone control, DMSO zero. In short, it runs like this: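 Stimulation of a glucocorticoid response element-driven beta-lactamase gene was measured in HeLa cells. Responses were scaled between DMSO basal and 0.1 uM dexamethasone, then fitted for half-maximal stimulation.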

Test [19] has as its target Peroxisome proliferator-activated receptor gamma (Homo sapiens) (UniProt P37231). Nature of the test: qHTS assay for small molecule antagonists of peroxisome proliferator-activated receptor gamma signaling (AID 588537; active = well fitted inhibition curve with a large enough effect in the signal ratio, with a control signal flat, not every such curve was filed as active; the % refers to the signal ratio;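 also: reporter cells co-stimulated with 50 nM rosiglitazone agonist during compound treatment; % of control where 0% means no effect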). The following applies: HEK293 PPARg-UAS-bla, beta-lactamase ratio, antagonist mode; series mostly up to 76.8 µM. The procedure, abridged: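 Compounds are tested as concentration series for inhibition of rosiglitazone-driven (50 nM) reporter expression in GeneBLAzer PPAR-gamma-UAS-bla HEK293 cells. After 16 h at 37 C, CCF4 substrate is added for 2 h at room temperature and blue/green fluorescence is measured.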

Glucocorticoid receptor (Homo sapiens), sequence (P04150 whole entry, looked up): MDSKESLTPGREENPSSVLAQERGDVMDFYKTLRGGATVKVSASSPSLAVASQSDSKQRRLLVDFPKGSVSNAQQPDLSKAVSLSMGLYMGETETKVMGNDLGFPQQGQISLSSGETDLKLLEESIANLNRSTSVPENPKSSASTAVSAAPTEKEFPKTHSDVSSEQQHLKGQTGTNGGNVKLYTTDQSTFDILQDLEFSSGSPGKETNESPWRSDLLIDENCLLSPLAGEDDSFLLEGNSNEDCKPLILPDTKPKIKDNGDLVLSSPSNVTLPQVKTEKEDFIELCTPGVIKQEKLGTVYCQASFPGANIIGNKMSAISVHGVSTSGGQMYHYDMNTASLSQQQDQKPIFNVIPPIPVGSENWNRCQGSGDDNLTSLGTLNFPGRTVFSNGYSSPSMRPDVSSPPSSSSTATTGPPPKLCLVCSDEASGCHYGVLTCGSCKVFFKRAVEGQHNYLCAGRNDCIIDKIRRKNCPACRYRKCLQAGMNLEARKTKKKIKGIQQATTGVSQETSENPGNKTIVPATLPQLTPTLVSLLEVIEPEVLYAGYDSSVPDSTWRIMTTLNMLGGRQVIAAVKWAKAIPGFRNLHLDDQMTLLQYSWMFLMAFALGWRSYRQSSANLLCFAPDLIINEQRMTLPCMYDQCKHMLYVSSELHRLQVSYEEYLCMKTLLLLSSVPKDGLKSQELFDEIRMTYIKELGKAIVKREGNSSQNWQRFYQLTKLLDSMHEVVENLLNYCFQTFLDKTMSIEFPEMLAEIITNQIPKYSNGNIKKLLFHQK
Thyroid hormone receptor beta (Homo sapiens), sequence (P10828 whole entry, looked up): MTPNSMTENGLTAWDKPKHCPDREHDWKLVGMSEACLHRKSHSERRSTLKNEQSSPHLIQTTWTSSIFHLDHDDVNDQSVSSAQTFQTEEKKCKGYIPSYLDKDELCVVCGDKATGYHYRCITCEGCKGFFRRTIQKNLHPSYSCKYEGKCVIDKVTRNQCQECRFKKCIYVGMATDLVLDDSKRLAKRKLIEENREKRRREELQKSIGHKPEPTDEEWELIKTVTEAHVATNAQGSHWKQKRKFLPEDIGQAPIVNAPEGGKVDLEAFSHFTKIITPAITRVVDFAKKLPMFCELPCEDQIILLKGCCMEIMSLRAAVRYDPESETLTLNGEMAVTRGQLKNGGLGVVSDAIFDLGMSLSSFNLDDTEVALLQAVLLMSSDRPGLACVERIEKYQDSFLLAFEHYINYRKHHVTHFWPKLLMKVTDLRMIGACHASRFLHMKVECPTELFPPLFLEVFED
Bile acid receptor (Homo sapiens), sequence (Q96RI1 whole entry, looked up): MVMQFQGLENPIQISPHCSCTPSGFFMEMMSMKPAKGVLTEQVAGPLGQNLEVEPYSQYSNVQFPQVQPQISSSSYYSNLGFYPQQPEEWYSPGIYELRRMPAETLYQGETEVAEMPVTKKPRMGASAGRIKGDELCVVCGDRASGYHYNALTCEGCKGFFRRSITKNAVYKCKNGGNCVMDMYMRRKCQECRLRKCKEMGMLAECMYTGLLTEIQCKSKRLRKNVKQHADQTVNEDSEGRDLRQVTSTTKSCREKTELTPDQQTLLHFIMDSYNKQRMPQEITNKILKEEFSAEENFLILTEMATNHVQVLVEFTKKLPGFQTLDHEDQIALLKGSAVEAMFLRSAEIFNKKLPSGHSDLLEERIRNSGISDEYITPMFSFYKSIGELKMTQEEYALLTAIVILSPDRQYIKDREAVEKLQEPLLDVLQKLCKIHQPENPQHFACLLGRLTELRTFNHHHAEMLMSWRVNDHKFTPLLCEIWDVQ
Voltage-gated inwardly rectifying potassium channel KCNH2 (Homo sapiens), sequence (Q12809 whole entry, looked up): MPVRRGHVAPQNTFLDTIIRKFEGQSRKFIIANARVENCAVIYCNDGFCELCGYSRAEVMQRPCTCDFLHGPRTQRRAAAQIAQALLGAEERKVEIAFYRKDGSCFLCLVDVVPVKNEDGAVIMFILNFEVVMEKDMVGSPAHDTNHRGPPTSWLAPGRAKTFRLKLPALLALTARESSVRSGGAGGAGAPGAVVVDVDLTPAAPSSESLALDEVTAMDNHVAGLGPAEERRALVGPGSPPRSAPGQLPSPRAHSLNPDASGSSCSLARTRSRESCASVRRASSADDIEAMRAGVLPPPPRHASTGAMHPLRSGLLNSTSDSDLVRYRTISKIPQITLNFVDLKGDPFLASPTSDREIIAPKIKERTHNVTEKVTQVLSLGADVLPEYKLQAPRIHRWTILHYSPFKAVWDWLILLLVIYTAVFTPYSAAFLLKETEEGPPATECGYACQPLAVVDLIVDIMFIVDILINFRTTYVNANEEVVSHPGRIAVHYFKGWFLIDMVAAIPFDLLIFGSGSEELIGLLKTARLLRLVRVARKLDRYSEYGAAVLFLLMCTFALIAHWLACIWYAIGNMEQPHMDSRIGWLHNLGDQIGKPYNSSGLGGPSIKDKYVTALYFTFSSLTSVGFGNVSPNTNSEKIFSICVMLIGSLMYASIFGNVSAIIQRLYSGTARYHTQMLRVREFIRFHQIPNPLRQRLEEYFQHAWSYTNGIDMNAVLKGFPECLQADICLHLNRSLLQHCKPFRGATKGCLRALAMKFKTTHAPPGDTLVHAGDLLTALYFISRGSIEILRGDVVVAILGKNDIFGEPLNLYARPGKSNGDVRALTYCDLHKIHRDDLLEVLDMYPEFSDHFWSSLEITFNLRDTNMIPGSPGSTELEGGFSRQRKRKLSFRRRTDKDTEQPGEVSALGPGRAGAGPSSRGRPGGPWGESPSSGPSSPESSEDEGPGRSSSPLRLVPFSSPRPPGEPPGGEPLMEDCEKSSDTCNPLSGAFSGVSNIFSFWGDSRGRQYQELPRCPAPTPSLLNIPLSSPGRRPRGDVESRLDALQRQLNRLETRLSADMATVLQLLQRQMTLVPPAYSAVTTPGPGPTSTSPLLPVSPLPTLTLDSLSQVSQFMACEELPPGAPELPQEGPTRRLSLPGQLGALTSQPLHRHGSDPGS
Peroxisome proliferator-activated receptor gamma (Homo sapiens), sequence (P37231 whole entry, looked up): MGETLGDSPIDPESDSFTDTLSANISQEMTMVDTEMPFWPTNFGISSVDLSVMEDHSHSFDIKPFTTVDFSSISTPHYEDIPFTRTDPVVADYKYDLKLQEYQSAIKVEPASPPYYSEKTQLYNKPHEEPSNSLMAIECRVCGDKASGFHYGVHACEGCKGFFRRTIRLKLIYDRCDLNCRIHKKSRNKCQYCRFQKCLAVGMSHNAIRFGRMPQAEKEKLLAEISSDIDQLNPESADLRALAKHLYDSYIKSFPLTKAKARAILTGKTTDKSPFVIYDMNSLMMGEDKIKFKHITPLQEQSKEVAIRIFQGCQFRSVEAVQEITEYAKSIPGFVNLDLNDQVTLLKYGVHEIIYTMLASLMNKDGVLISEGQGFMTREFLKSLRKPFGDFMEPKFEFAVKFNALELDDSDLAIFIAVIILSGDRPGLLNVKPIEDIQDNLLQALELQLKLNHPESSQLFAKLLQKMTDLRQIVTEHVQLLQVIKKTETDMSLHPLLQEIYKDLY

Regarding `C=C(C#N)C(=O)OCC`, in [1], the Potency is > 92 µM (inactive). The Potency result in test [2], in test [3], in test [4], in test [5], in test [6] and in [7] was “inactive” throughout. Moreover, the Potency entry in [8] and in test [11] was “inactive” in each case. For the same compound, the max response in [9] is -32.1%. Moreover, the activity change % (negative = inhibition) in test [10] was 4.82% (inactive).

As to `CCc1ccc(C(c2ccc(CC)cc2)C(Cl)Cl)cc1`, the Potency entry in test [3], in test [4], in test [13], in test [14], in test [15] and in [16] was “inactive” each time. Also, in test [8], the Potency entry is “inactive”. In addition, the compound was classed as inactive in test [12].

With `O=[N+]([O-])c1cc(N(CCO)CCO)ccc1NCCO`, the Potency entry in test [4], in test [14], in test [15] and in test [11] was “inactive” each time. Also, the call in test [12] was inactive. Besides, the max response in test [9] is 25% and 8.06%.

For the compound `Cc1c(C(=O)O)c(O)cc2c1C(=O)c1c(O)c([C@H]3O[C@H](CO)[C@@H](O)[C@H](O)[C@H]3O)c(O)c(O)c1C2=O`, the Potency result in [4], in test [17] and in test [8] was “inactive” in each case. Further, in test [18], the activation is -7.96% (inactive). In [9], the max response is 28.9%.

In the case of `CCCCC(CC)COP(=O)(OCC(CC)CCCC)OCC(CC)CCCC` (stereo unspecified), the Potency in test [1] is > 92 µM (inactive). The Potency entry in [2], in [3], in [4], in test [5], in [13] and in test [14] was “inactive” each time. Besides, the Potency result in test [8] and in test [19] was “inactive” in each case. For the same compound, the compound was called inactive in [12]. The max response in test [9] was determined as 38.7%. Moreover, in [10], the activity change % (negative = inhibition) was -23.6% (inactive).

`Nc1ccc2c(c1)C(=O)c1ccccc1C2=O`: in test [12], the compound was called inactive. For the same compound, the Potency result in test [5], in test [14], in test [15] and in test [8] was “inactive” throughout. Besides, the max response in [9] is -6.52%. The activity change % (negative = inhibition) in test [10] is -15.9% (inactive).

On to `CC(/C=C/C=C(C)/C=C/C(=O)O)=C\C=C\C=C(C)\C=C\C=C(C)\C=C\C(=O)O`, for which the Potency entry in test [2], in test [3], in test [5], in test [6], in test [13] and in [14] was “inactive” in each case. Also, the Potency result in test [17] and in test [8] was “inactive” in each case.

Regarding `Nc1cnn([C@@H]2O[C@H](CO)[C@@H](O)[C@H]2O)c(=O)n1`, the Potency in [1] was > 92 µM (inactive); in test [17], 25.1 µM (active). Moreover, the Potency result in [2], in test [3], in test [4], in [7], in [13] and in [15] was “inactive” throughout. Besides, the Potency entry in [8] and in test [11] was “inactive” throughout. The compound was called inactive in test [12].

As for `Cc1cc2nc(N)sc2cc1C`, the Potency result in [4], in [5], in test [7], in test [13], in [17] and in [19] was “inactive” in each case. Besides, the call in test [12] was inactive.

With `Brc1ccc(-c2ccccc2)cc1`, the Potency result in test [4], in test [5], in test [13], in test [16] and in [8] was “inactive” each time. In addition, in [18], the activation was -2.59% (inactive).

Source of the values: PubChem BioAssay (NCATS).
